TbPYK inhibitor – blocks Trypanosoma brucei pyruvate kinase; Q57TT1; TbPYK enzyme, Kinase-Glo Plus ATP luminescence, 45 min; Potency, µM (highest dose often 76.8 µM), inactives show at the highest dose activity, negative = inhibition, hits mostly inhibitors; 410,000 tested, 0.12% active; AID 624173; also: nearly all actives have a fitted effect of over 50% in size
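Enzyme and substrate buffer are dispensed first and compound is pin-transferred. ADP at 130 uM final then starts the reaction, which runs 45 min at room temperature. Detection reagent is added for 10 min before luminescence is imaged.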
FBPA Giardia inh – Giardia lamblia aldolase inhibition; A8B2U2; purified Giardia FBPA; Potency, µM (top dose mostly 59.6 µM), without a hit: at the highest dose activity, negative = inhibition, hits mostly inhibitors; 290,000 tested, 0.71% active; also: nearly all actives have a fitted effect of over 55% in size
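40 nM FBPA preincubated 10 min at RT with compound (up to 57.5 uM final), then substrate plus GAPDH/TPI/NAD/arsenate coupling and diaphorase/resazurin added. Fluorescence read after 20 min at RT, 525/598 nm.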
RE007 growth inh – less growth of the S. pombe RE007 Vpr strain; S. pombe RE007 Vpr strain, BacTiter-Glo ATP luminescence, 24 h; Potency, µM (series often up to 92.2 µM), without a hit: at the top dose activity change, negative = less growth, most hits filed as inhibitors; 360,000 tested, 0.21% active; active = well fitted falling curve with a large enough effect; inconclusive = small, poorly fitted or top-dose-only effect; inactive = no such curve, though single readings can be large or run the other way; also: nearly all actives have a fitted effect of over 50% in size
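Fission yeast RE007 carrying one integrated HIV-1 vpr copy, seeded at OD 0.01 in PMG+AL medium with 23 nL pinned compound. Grown 24 h at 30 degrees; viability read by BacTiter-Glo luminescence after 5 min.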
LmPK inh – inhibitors of Leishmania mexicana pyruvate kinase. Potency, µM (top dose mostly 57.5 µM), for the others: top-dose activity change, negative = inhibition, most hits filed as inhibitors. 290,000 tested, 0.37% active. purified LmPK, Kinase-Glo ATP luminescence, 1 h. Q27686
Target sequence (Q27686 whole entry, looked up): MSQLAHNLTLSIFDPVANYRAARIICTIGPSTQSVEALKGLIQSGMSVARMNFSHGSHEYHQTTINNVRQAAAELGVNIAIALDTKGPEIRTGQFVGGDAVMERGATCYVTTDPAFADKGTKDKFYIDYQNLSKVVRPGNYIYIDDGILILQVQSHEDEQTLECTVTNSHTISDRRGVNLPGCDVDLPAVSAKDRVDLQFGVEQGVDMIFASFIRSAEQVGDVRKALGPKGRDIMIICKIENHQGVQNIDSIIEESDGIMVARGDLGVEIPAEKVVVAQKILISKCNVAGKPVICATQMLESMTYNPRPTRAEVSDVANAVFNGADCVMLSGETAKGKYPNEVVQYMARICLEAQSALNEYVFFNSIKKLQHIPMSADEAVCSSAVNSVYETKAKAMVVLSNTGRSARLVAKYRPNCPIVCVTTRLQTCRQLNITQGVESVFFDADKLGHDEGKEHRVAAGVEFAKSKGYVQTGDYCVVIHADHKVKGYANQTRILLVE
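Pyruvate kinase activity monitored as ATP production (luciferase luminescence). Conditions: 0.1 nM enzyme, 0.5 mM PEP, 0.1 mM ADP, 1 h, RT; normalized against uninhibited and no-enzyme wells.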
Sm TGR block – S. mansoni TGR enzyme inhibition; Q962Y6; purified TGR, DTNB reduction, TNB absorbance 405 nm; Potency, µM (titrated, usually from 114 µM), for the others: at the top dose activity change, negative = inhibition, hits mostly inhibitors; 360,000 tested, 3% active; also: nearly all actives have a fitted effect of over 60% in size
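TGR 20 nM + NADPH 100 uM (dispensed conc.), cpd preinc 15 min RT; start with NADPH (500 uM addition) then DTNB (15 mM addition). Kinetic TNB absorbance, 405 nm filter. Four-parameter Hill fit across titration.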
Active calls of the source: *; ? = inconclusive; nt = no result given. Shown are actives, neighbours in structure and some others; about 3.3% of the full set was active somewhere. Unless noted, calls follow the shape of the dose curve; as a rule, active = well fitted curve in the direction sought with a large enough effect; inconclusive = small, poorly fitted or top-dose-only effect, or another doubt; inactive = no such curve, though single readings can be large; an effect the other way counts as inactive or inconclusive. % is scaled to controls: 0 for no effect and ±100 for the full control effect; potency is read from the fitted curve at half-maximal effect.

SMILES	TbPYK inhibitor	FBPA Giardia inh	RE007 growth inh	LmPK inh	Sm TGR block
CCCn1nc(C(=O)NCc2ccccn2)c2ccccc2c1=O	-1%	5%	6%	-3%	4%
Cc1c(NC(=O)c2c(N)sc3c2CCCC3)c(=O)n(-c2ccccc2)n1C	?	?	0%	-6%	22µM*
c1coc(-c2nc3ccccc3nc2-c2ccco2)c1	?	?	-12%	2%	3.5µM*
CC(=O)N1CCN(Cc2nc3cc(NS(C)(=O)=O)ccc3n2C)CC1	1%	-13%	3%	-2%	-1%
O=S1(=O)NC[C@]23C[C@H](c4ccc(F)cc4)[C@@H](C[C@@H]21)O3	4%	-10%	-2%	3%	-5%
COc1ccc(C2N(c3ccc(F)cc3)C(=O)C3CCCN32)cc1 (stereo unspecified)	-1%	1%	11%	8%	-12%
Cc1ccc(C2CC(c3cccs3)=NN2C(=O)CCl)cc1 (stereo unspecified)	-7%	10%	14%	0%	2.5µM*
CCN(CC)c1ccc(S(=O)(=O)N2CCCCC2)cc1NC(=O)C1CCC1	5%	nt	19%	nt	50µM*
CCN1CCN(Cc2cc3c(cc2[N+](=O)[O-])OCO3)CC1	-2%	?	10%	3%	-7%
CC(C)[C@H]1CN=C2N(C[C@H](C)NC(=O)CCC3CCCCC3)[C@H](Cc3ccc(O)cc3)CN21	-16%	-12%	?	1%	20µM*
Nc1c(C(=O)NC2CC2)sc2nc3c(c(-c4ccco4)c12)CC/C3=C/c1ccco1	-30%	5.6µM*	-14%	-1%	5µM*
CC1=C(C)/C(=N\OS(=O)(=O)c2ccc(C)cc2)C=CC1=O	-10%	4µM*	16µM*	1%	7.9µM*
CC(C)C(Cl)=NOC(=O)Nc1ccc(S(N)(=O)=O)cc1	-17%	nt	16µM*	nt	nt
Cc1cc2c(c(=O)n1CCc1ccccc1)C(C(C)C)C(C#N)=C(N)O2 (stereo unspecified)	6%	5%	-4%	-1%	-12%
COc1ccccc1NC(=S)NC(=O)CC(C)C	-2%	4%	-9%	2%	28µM*
COc1ccc(-c2c(C)nn3c(N)c(-c4ccccc4)cnc23)cc1OC	6%	-1%	-12%	13%	40µM*
CCN1CCN(C(=O)Cn2ncc3c4ccccc4n(Cc4ccccc4)c3c2=O)CC1	-5%	nt	nt	nt	0%
CCCC1=[N+](CC)CCn2c(C)ccc21	-4%	-2%	6%	-1%	-10%
Cc1cc(CN2CCCC(N3CCc4ccccc4C3)C2)cc(C)c1O (stereo unspecified)	1%	-22%	10%	2%	45µM*
NC(=O)C(=CNc1nc(-c2ccc(Cl)c(Cl)c2)cs1)C(N)=O	nt	18µM*	nt	-10%	2.2µM*
CCOC(=O)c1ccc(-n2c(CCC(=O)O)ccc2-c2ccccc2)cc1O	-6%	nt	nt	nt	18µM*
CNC(=O)NC(=O)Cn1cnc2sc(-c3ccccc3)cc2c1=O	0%	6%	0%	2%	-5%
Fc1cccc2sc(Nc3nnc(-c4ccco4)o3)nc12	-3%	?	-25%	-4%	40µM*
COc1ccc(OC)c(/C=C2\N=C(c3ccccc3)OC2=O)c1	-5%	-6%	5%	2%	7%
C[C@@H]1CN([C@@H](C)CO)S(=O)(=O)c2ccc(-c3ccc(C#N)cc3)cc2O[C@@H]1CN(C)Cc1ccccn1	-14%	nt	-10%	nt	nt
SMILES	TbPYK inhibitor	FBPA Giardia inh	RE007 growth inh	LmPK inh	Sm TGR block
CC(C)c1cc2c(c(O)c1O)[C@@]1(C(=O)O)CCCC(C)(C)[C@@H]1CC2	nt	10µM*	nt	nt	nt
CCCC(=O)Nc1ccc(-c2nc3cc(C)c(C)cc3o2)cc1	-1%	8%	7%	-4%	3%
CCOC(=O)/C=C/C(=O)OCC(=O)N1CCN(C(=O)c2ccco2)CC1	-1%	nt	-5%	-1%	32µM*
CCOc1ccccc1N1CCN(C(=O)c2ccc(Cl)c(S(=O)(=O)N3CCCCC3)c2)CC1	-3%	nt	0%	nt	-3%
CCCN(CC1CC1)C(=O)CSc1nnc(-c2ccco2)n1N	nt	2%	nt	16%	50µM*
CCOCCc1nn2c(=O)cc(COC(=O)COc3ccc(C)c(C)c3)nc2s1	-15%	nt	nt	nt	-25%
O=[N+]([O-])c1cc2no[n+]([O-])c2cc1N1CCCCC1	14µM*	nt	?	nt	nt
O=C(CSc1nc2cccnc2n1Cc1ccccc1)N1CCCC1	-9%	-1%	-5%	2%	3%
O=S(=O)(Cc1noc(-c2ccc(Cl)cc2)n1)Cc1ccco1	0%	-1%	-8%	1%	50µM*
COCCCNC(=S)N1CCC(C(=O)c2ccc(Cl)cc2)CC1	?	3%	89%	1%	9%
COc1ccc(NC(=O)CSCC(=O)N(C)Cc2cccc(OC)c2OC)cc1	4%	nt	0%	nt	10%
COc1ccc(N=Cc2c(O)c3ccccc3n2C(C)=O)cc1	-3%	?	?	-24%	28µM*
NS(=O)(=O)c1ccc(Sc2ccccn2)c([N+](=O)[O-])c1	-14%	1%	3%	6%	2%
Cc1ccc2nsnc2c1NC(=O)CCc1ccccc1	3%	0%	3%	0%	5%
CN1CCCN(C(=O)c2cccc(Br)c2)CC1	-3%	-3%	-5%	-3%	-11%
COCCCn1c(C(=O)N2CCOCC2)cc2c(=O)n3cccc(C)c3nc21	0%	nt	4%	nt	nt
O=C(NC1CC1)C1CCN(C(=O)c2ccc(Cl)cc2)CC1	-5%	-1%	5%	0%	3%
COc1ccc(C(C(=O)NC2CCCCC2)N(C(=O)CCl)c2ccc(Cl)cc2)cc1 (stereo unspecified)	-20%	3%	-18%	-1%	1.6µM*
Cc1ccc(NC(=S)NCC2CCN(C(C)c3ccccc3)C2)cc1 (stereo unspecified)	-8%	?	2%	-2%	?
Cc1ccccc1S(=O)(=O)Cc1ccc(C(=O)NC2CCCCCC2)o1	3%	1%	0%	-1%	-22%
N#CCSC1=Nc2ccccc2C2=NC(CCC(=O)N3CCN(c4ccccc4)CC3)C(=O)N12 (stereo unspecified)	8%	?	5%	5%	-10%
O=C(CCC(=O)N1CCSc2ccccc21)NCc1cccc(Cl)c1	-1%	0%	-4%	0%	5%
NNC(=O)CN1CCCc2ccccc21	4%	2%	-9%	7%	-13%
Cc1nn(Cc2ccc(Cl)cc2Cl)c(C)c1NC(=O)CCl	6%	-1%	16%	6%	40µM*
